{"source": "PubChem BioAssay (NCATS)", "key": {"[1]": {"target": "Glutathione peroxidase 1 (Homo sapiens) (UniProt P07203)", "sequence (P07203 whole entry, looked up)": "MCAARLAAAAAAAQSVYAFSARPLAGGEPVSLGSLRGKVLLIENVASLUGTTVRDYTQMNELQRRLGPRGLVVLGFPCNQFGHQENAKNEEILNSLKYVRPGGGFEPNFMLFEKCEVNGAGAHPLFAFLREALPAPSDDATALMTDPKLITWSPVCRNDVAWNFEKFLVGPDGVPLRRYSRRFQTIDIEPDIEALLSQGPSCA", "experiment": "Primary qHTS Assay for Inhibitors of Recombinant Selenoprotein Glutathione Peroxidase 1 (GPX1) (AID 1845191); note: nearly all actives have a fitted effect of over 65% in size", "conditions": "recombinant GPX1, GR-coupled NADPH fluorescence, 15 min; series mostly up to 48.8 µM", "outline": "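GR-coupled readout: NADPH consumption tracked by fluorescence, ex 340/em 450 nm, at t=0 and after 15 min at RT. Final mix 10 nM GPX1, 1 mM GSH, 0.5 mM CHP, 0.5 mM NADPH, 100 nM GR, 0.01% BSA, following 30 min enzyme–compound preincubation.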"}, "[2]": {"target": "Phospholipid hydroperoxide glutathione peroxidase GPX4 (Homo sapiens) (UniProt P36969)", "sequence (P36969 whole entry, looked up)": "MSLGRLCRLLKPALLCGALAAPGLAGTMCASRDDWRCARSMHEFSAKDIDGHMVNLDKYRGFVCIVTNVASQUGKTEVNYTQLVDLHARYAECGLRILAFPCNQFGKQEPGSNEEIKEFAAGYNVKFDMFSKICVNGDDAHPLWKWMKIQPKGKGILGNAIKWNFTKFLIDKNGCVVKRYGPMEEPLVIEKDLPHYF", "experiment": "Primary qHTS Assay for Inhibitors of Recombinant Selenoprotein Glutathione Peroxidase 4 (GPX4) (AID 1845192); note: nearly all actives have a fitted effect of over 65% in size", "conditions": "recombinant GPX4, GR-coupled NADPH fluorescence, 15 min; series mostly up to 50 µM", "outline": "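Steps: GPX4 plus compound, 30 min RT; add GR/GSH/NADPH master mix; start with cumene hydroperoxide; read 340/450 nm fluorescence at 0 and 15 min. Finals were 200 nM GPX4, 1 mM GSH, 0.5 mM CHP, 0.5 mM NADPH, 100 nM GR.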"}, "[3]": {"target": "Luciferin 4-monooxygenase (Photinus pyralis) (UniProt P08659)", "experiment": "Primary firefly luciferase (FLuc) qHTS assay for identification of artifact compounds. (AID 1845220); note: nearly all actives have a fitted effect of over 60% in size", "conditions": "purified firefly luciferase, luminescence, 5 min; series mostly up to 54.1 µM", "outline": "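D-luciferin and ATP (10 uM each, final) in Tris acetate buffer pH 7.6 were incubated with compounds for 15 min at room temperature. The reaction was started with 10 nM Photinus pyralis luciferase and luminescence read after 5 min. Percent inhibition was fitted to a 4-parameter Hill equation.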"}, "[4]": {"experiment": "Primary fluorescence-based thiol-reactive (MSTI) qHTS assay for identification of artifact compounds. (AID 1845221); note: nearly all actives have a fitted effect of over 65% in size; note: potency is the fitted concentration of half-maximal effect;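 for activity change, negative = thiol reactive: thiol-reactive compounds lower the probe fluorescence signal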", "conditions": "MSTI thiol-reactivity probe, 1 h; series mostly up to 53.8 µM", "outline": "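In PBS pH 7.4 with 2% DMSO, each compound met 4 uM MSTI for one hour at ambient temperature, shielded from light, before fluorescence detection.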"}, "[5]": {"system": "Nanoluciferase (engineered Oplophorus gracilirostris luciferase)", "experiment": "Primary Nanoluciferase (NLuc) qHTS assay for identification of artifact compounds. (AID 1845222)", "conditions": "NLuc-conditioned medium, Nano-Glo luminescence, 5 min; series mostly up to 54.1 µM", "outline": "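Diluted conditioned medium from NLuc-expressing S16 cells treated with compounds for 15 min at room temperature, then Nano-Glo substrate added; luminescence read after 5 min. Percent inhibition versus no-enzyme and DMSO controls fitted to 4-parameter Hill equation.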"}}, "note": "A number with no mark means an inactive call. Inconclusive results are not listed. Where a call stands in place of a potency, no number is given. Active and inactive are the calls of the source. Calls come from the whole dose curve; as a rule, active = well fitted curve in the direction sought with a large enough effect; inconclusive = small, poorly fitted or top-dose-only effect, or another doubt; inactive = no such curve, though single readings can be large; an effect the other way counts as inactive or inconclusive. *1 amine or outer side, *2 acyl side, *3 side chain or, on linkers, in order; H or OH if unused. Where a SMILES comes first, the peptide text is derived from it. Bridges are numbered along the chain shown (N, C = ends). X6 = O=C(CCC[*:2])[*:1]", "data": [{"smiles": "CC(=O)O[C@H](C[C@@H](C)[C@H]1C(=O)[C@H](O)[C@@]2(C)[C@@H]3CCC4C(C)(C)[C@@H](O[C@@H]5OC[C@H](O)[C@H](O)[C@H]5O)CC[C@@]45C[C@@]35CC[C@]12C)[C@@H]1OC1(C)C", "note": "(stereo not given in full)", "values": [{"measurement": "Potency", "setting": "[1]", "result": "inactive"}, {"measurement": "Potency", "setting": "[2]", "result": "inactive"}, {"measurement": "Potency", "setting": "[3]", "result": "inactive"}, {"measurement": "Potency", "setting": "[4]", "result": "inactive"}, {"measurement": "Potency", "setting": "[5]", "result": "inactive"}]}, {"smiles": "C[C@@H]1O[C@@H](O[C@H]2[C@H](O[C@H]3CC[C@@]4(C)C(CC[C@]5(C)C4CC=C4C6CC(C)(C)CC[C@]6(C(=O)O[C@@H]6O[C@H](CO[C@@H]7O[C@H](CO)[C@@H](O[C@@H]8O[C@@H](C)[C@H](O)[C@@H](O)[C@H]8O)[C@H](O)[C@H]7O)[C@@H](O)[C@H](O)[C@H]6O)CC[C@]45C)[C@]3(C)CO)OC[C@H](O)[C@@H]2O)[C@H](O)[C@H](O)[C@H]1O", "note": "(stereo not given in full)", "values": [{"measurement": "outcome", "setting": "[1]", "result": "inactive [at 9.52 µM]"}, {"measurement": "activity change, negative = inhibition", "setting": "[2]", "result": "-7.52% [at 9.73 µM]"}, {"measurement": "outcome", "setting": "[3]", "result": "inactive [at 11.6 µM]"}, {"measurement": "activity change, negative = thiol reactive", "setting": "[4]", "result": "181% [at 11.5 µM]"}, {"measurement": "activity, negative = inhibition", "setting": "[5]", "result": "0.304% [at 11.6 µM]"}]}, {"smiles": "CC1NC(=O)C(Cc2c[nH]c3ccccc23)NC1=O", "note": "(stereo not given)", "values": [{"measurement": "Potency", "setting": "[1]", "result": "inactive"}, {"measurement": "Potency", "setting": "[2]", "result": "inactive"}, {"measurement": "Potency", "setting": "[3]", "result": "inactive"}, {"measurement": "Potency", "setting": "[4]", "result": "inactive"}, {"measurement": "Potency", "setting": "[5]", "result": "inactive"}]}, {"smiles": "O=C1CC(c2ccc([N+](=O)[O-])cc2)=NN1c1ccccc1", "values": [{"measurement": "Potency", "setting": "[1]", "result": "inactive"}, {"measurement": "Potency", "setting": "[2]", "result": "inactive"}, {"measurement": "Potency", "setting": "[3]", "result": "inactive"}, {"measurement": "Potency", "setting": "[4]", "result": "4.74 µM (active)"}, {"measurement": "Potency", "setting": "[5]", "result": "inactive"}]}, {"smiles": "CC[C@H](C)[C@@H]1NC(=O)[C@H](Cc2ccc(OC)cc2)NC(=O)CCCSC[C@@H](C(=O)N2CCC[C@H]2C(=O)N[C@@H](CC(C)C)C(=O)NCC(N)=O)NC(=O)[C@H](CC(N)=O)NC(=O)[C@H](CCC(N)=O)NC1=O", "note": "(Y(Me)IQNCPLG-NH2; linker N-5 via X6)", "values": [{"measurement": "Potency", "setting": "[1]", "result": "inactive"}, {"measurement": "Potency", "setting": "[2]", "result": "inactive"}, {"measurement": "Potency", "setting": "[3]", "result": "inactive"}, {"measurement": "Potency", "setting": "[4]", "result": "inactive"}, {"measurement": "Potency", "setting": "[5]", "result": "inactive"}]}]}
